The record followed here is PubChem BioAssay.

Where “and” joins values, the source holds several entries; their conditions need not be identical. Equal entries are not always repeated. Calls of active or inactive are those of the source. Unless noted, how the calls were made is not given here.

The nature of test [1]: circadian clock period modulators, cell-based, LOPAC library, luminescence reporter (AID 2774).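 Further: values are relative to mean of DMSO wells on each plate.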 The conditions noted are these: circadian reporter cells, at 7 µM, actives lie on both sides.
Test [2] is described as follows: hESC survival regulators, cell-based (AID 493140).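 Further: cells exposed to compounds for four days before counting.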 The conditions noted are these: human embryonic stem cell survival screen; stronger effect = higher value.
Test [3] in a line: liver-stage malaria parasite growth inhibition, primary screen, cell-based, HepG2, luciferase luminescence, HepG2 viability (AID 624349; in the data active means parasite load remaining mostly below about 12%, no sharp cut-off; inactive means mostly above about 10%;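 further: 100% = mean of DMSO negative control wells on the same plate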). To be noted: P. berghei liver stage in HepG2, luciferase luminescence, concentration not given here; parasite load remaining: stronger effect = lower value; viability: measured here: HepG2 viability without parasites.
Test [4] can be described thus: sensitizers of A549 cells to miR-34 induction, primary screen, imaging, A549 dox-inducible miR-34, nuclei and caspase counts (AID 1347080;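 active means compounds whose cell count with miR-34 switched on is under 0.7 times the count with it off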). The conditions noted are these: A549 miR-34 inducible, Hoechst nuclei count, 48 h.
In test [5] the test system is Hepatitis C virus NS3 helicase. The test is described as follows: HCV NS3 helicase inhibitors, primary screen, biochemical, fluorescence polarization, LOPAC1280 library (AID 687035; in the data active means inhibition above about 37%). To be noted: Purified HCV NS3 helicase, Cy5-dT15 ssDNA binding fluorescence polarization; stronger effect = higher value; concentration not given here. A general note: Polarisation of emitted light reports the rotation of a fluorescent probe.

A short description of test [6]: Cy5 fluorescence quenching or enhancement artefacts, artefact control for HCV NS3 helicase inhibitor project, biochemical, LOPAC1280 (AID 687037). To be noted: Cy5-DNA-NS3h complex fluorescence interference counterscreen.
The nature of test [7]: viability rescue of complex I mutant cybrids, primary screen, cell-based, galactose medium, ATP luminescence (AID 1645843;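 active means z-score of at least 1.8 in each of two replicates, scored against plate mean and spread of sample wells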;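 further: positive z means more ATP and so rescue of galactose-driven cybrid death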). The conditions noted are these: complex I mutant cybrid cells, 72 h, stronger effect = higher value.
Setting [8] is: stronger effect = lower value, cell number ratio, induced over uninduced.
The mark [9] stands for this setting: measured here: relative caspase fold change +Dox/-Dox.
The mark [10] stands for this setting: measured here: total cells with miR-34 induction, stronger effect = lower value.
Setting [11] is: measured here: total cells without miR-34 induction.

In general, viability refers to a read-out of living cells in per cent, often relative to untreated cells. With `NCCC(=O)NCCc1cnc[nH]1`, in test [1], the period change was 0.085 h (inactive). For the same compound, the survival in test [2] is 7.75 (inactive). Further, the parasite load remaining in test [3] is 133% (inactive) and 73.6% (inactive). Moreover, in test [3], the viability is 94% and 70.5%. The fold change in test [4] (setting [8]) is 0.903 (inactive); in test [4] (setting [9]), 1.35. The cell count in test [4] (setting [10]) came to 9030; in test [4] (setting [11]), 10000.
One may read the inhibition as the relative decrease from the control value, in per cent. `N=c1ccn2c(n1)OC1[C@@H](O)[C@@H](CO)O[C@H]12` (some centres not stated): the period change in test [1] is -0.115 h (inactive). Besides, in test [5], the inhibition is -5% (inactive). In addition, the fluorescence ratio (interference) in test [6] was 1 (inactive). Also, the fold change was 1.14 (inactive) in test [4] (setting [8]) and 1.55 in test [4] (setting [9]). Moreover, the cell count in test [4] (setting [10]) is 1970; in test [4] (setting [11]) it was 1730. In test [7], the z-score is -1.23 (inactive).
`CCOC(=O)C12CC1/C(=N/O)c1ccccc1O2` (configuration not stated): the period change in test [1] was -0.125 h (inactive). Besides, the fold change is 1.06 (inactive) in test [4] (setting [8]) and 2.7 in test [4] (setting [9]). Further, the cell count in test [4] (setting [10]) amounted to 9720; in test [4] (setting [11]), 9140. In addition, the z-score in test [7] was 0.485 (inactive).
On to `CCSC(N)=Nc1ccc(C(F)(F)F)cc1`, for which the period change in test [1] was 0.125 h (inactive). Besides, the fold change in test [4] (setting [8]) is 1.02 (inactive); in test [4] (setting [9]), 0.833. The cell count was determined as 5930 in test [4] (setting [10]) and 5830 in test [4] (setting [11]).
With `O=C1C2CCCCC2C(=O)N1CCCCN1CCN(c2nsc3ccccc23)CC1` (configuration not stated), the fold change was 0.926 (inactive) in test [4] (setting [8]) and 1.74 in test [4] (setting [9]). Also, the cell count was determined as 7810 in test [4] (setting [10]) and 8440 in test [4] (setting [11]). In test [7], the z-score is -1.79 (inactive).
Regarding `Nc1ccn([C@@H]2O[C@H](CO)[C@@H](O)[C@@H]2O)c(=O)n1`, the period change in test [1] is -0.07 h (inactive). Moreover, the inhibition in test [5] was -4% (inactive). Further, the fluorescence ratio (interference) in test [6] was 0.9 (inactive). The fold change in test [4] (setting [8]) was 0.984 (inactive); in test [4] (setting [9]), 1.55. The results for the cell count in test [4] (setting [10]) and in test [4] (setting [11]) were 1860 and 1890, respectively. Also, the z-score in test [7] is -0.93 (inactive).
In the case of `CC(=O)O[C@H]1CC2(C)[C@@H](C[C@@H](O)[C@H]3[C@@]4(C)CC[C@@H](O)[C@@H](C)[C@@H]4CC[C@@]32C)C1=C(CCC=C(C)C)C(=O)O` (some centres not stated), in test [1], the period change was -0.06 h (inactive). In test [5], the inhibition was -2% (inactive). For the same compound, the fluorescence ratio (interference) in test [6] is 1 (inactive). The fold change is 0.982 (inactive) in test [4] (setting [8]) and 1.41 in test [4] (setting [9]). The cell count in test [4] (setting [10]) stood at 9740; in test [4] (setting [11]) it was 9920. Moreover, the z-score in test [7] was 4.71 (active).
Consider `N=c1c[n+](N2CCOCC2)[n-]o1`, for which the period change in test [1] is 0.03 h (inactive). For the same compound, the inhibition in test [5] was -1% (inactive) and -5% (inactive). Moreover, in test [6], the fluorescence ratio (interference) was 1 (inactive). Further, the fold change in test [4] (setting [8]) was 1 (inactive) and 0.984 (inactive); in test [4] (setting [9]), 2.22 and 1.55. The cell count was 10300 and 10500 in test [4] (setting [10]); 10300 and 10700 in test [4] (setting [11]). Further, the z-score in test [7] was -0.02 (inactive) and 0.005 (inactive).
For the compound `N=S(=O)(O)Cc1noc2ccccc12`, in test [1], the period change was 0.1 h (inactive). The inhibition in test [5] was 1% (inactive). Besides, in test [6], the fluorescence ratio (interference) is 1 (inactive). The fold change in test [4] (setting [8]) is 0.955 (inactive); in test [4] (setting [9]), 2.62. The results for the cell count in test [4] (setting [10]) and in test [4] (setting [11]) were 9240 and 9680, respectively. Further, in test [7], the z-score was 0.5 (inactive).
`N=C(N)SCCc1cccc(CCSC(=N)N)c1`: in test [1], the period change is 0.115 h (inactive). Further, the figures for the fold change in test [4] (setting [8]) and in test [4] (setting [9]) were 1.01 (inactive) and 0.632, respectively. Also, the cell count in test [4] (setting [10]) turned out to be 6390; in test [4] (setting [11]) it was 6310.
Regarding `NC(N)=N[C@@H](CCC(=O)O)C(=O)O`, in test [1], the period change was 0.01 h (inactive). In test [5], the inhibition was -3% (inactive). For the same compound, the fluorescence ratio (interference) in test [6] was 1 (inactive). The fold change in test [4] (setting [8]) was 0.954 (inactive) and 0.929 (inactive); in test [4] (setting [9]), 1.36 and 1.31. In addition, the cell count in test [4] (setting [10]) is 9760 and 6110; in test [4] (setting [11]), 10200 and 6580. Moreover, in test [7], the z-score is 0.175 (inactive).
